The values that follow come from PubChem BioAssay (NCI).

About 83,000 compounds went through this panel and 20% of them were active in at least one assay; those are over-represented in the sample as a whole.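 How to read the values: 0–100, growth inhibition (40 = 60% inhibited); 0, no net growth; -100 to 0, cell death (-40 = 40% of starting cells died; -100 = all dead).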 Values without a mark were called inactive. Calls of active or inactive are those of the source. The calls were made as follows: active = growth percent below 10; inactive = the rest.

Some test systems named below: NCI-H23 lung; NCI-H226 lung; NCI-H322M lung; HOP-62 NSCLC; NCI-H460 lung; HOP-92 NSCLC; NCI-H522 lung; A549/ATCC NSCLC; 786-0 renal; COLO 205 colon.
What all share (experiment): NCI-60 one-dose screen, 48 h (100 = growth as untreated, 0 = no growth, -100 = all killed)
What all share (details): 10 µM unless noted

Consider `CC(=O)OCC1SC(OC(C)=O)C(NC(=O)/C=C/CCl)C(OC(C)=O)C1OC(C)=O` (stereo not given), for which the growth with NCI-H23 lung was 99.7%; with NCI-H226 lung, 103%; with NCI-H322M lung, 109%; in the assay with HOP-62 NSCLC, 117%; in the assay with NCI-H460 lung, 102%; in the assay on HOP-92 NSCLC it was 105%. In addition, the growth was -9.03% (active) in the assay on NCI-H522 lung, 89.1% in the assay on A549/ATCC NSCLC, 124% in the assay with 786-0 renal and 107% in the assay with COLO 205 colon.
Turning to `CCCCCCC/C=C/[C@H]1O[C@]23C(=O)C[C@@]4(C[C@@H](OC5OC(CO)C(O)C(O)C5O)C[C@@H]4[C@H]2C=C1C)OC3=O` (stereo not given in full), the growth is 40.8% with NCI-H23 lung; 65.2% in the assay on NCI-H226 lung; 56.2% in the assay on NCI-H322M lung; 17.3% with HOP-62 NSCLC; 49% with NCI-H460 lung; 59% in the assay on HOP-92 NSCLC. Also, the growth in the assay on NCI-H522 lung was -44.7% (active); in the assay on A549/ATCC NSCLC, 62.2%; with 786-0 renal, 5.03% (active); in the assay on COLO 205 colon, 35.9%.
Consider `COc1cc(C2=N/C(=C\c3cc4ccccc4nc3Oc3ccccc3)C(=O)N2C(=N)N)cc(OC)c1OC`, for which the growth was 71% with NCI-H23 lung; 18.7% in the assay with NCI-H226 lung; 55.4% in the assay on NCI-H322M lung; -0.576% (active) in the assay on HOP-62 NSCLC; 52.1% in the assay on NCI-H460 lung; 27.9% with HOP-92 NSCLC. The growth is 60.3% with NCI-H522 lung, 77.1% with A549/ATCC NSCLC, 28.6% with 786-0 renal and 90.4% with COLO 205 colon.
For the compound `CCO/C=N/S(=O)(=O)c1cc2c(cc1Cl)NC=NS2(=O)=O`, the growth in the assay on NCI-H23 lung was 103%; in the assay with NCI-H226 lung, 98.7%; in the assay with NCI-H322M lung, 111%; in the assay on HOP-62 NSCLC, 93.9%; in the assay with NCI-H460 lung, 106%; in the assay with HOP-92 NSCLC it was 92.2%. For the same compound, the growth in the assay with NCI-H522 lung was 99.4%; with A549/ATCC NSCLC, 89%; with 786-0 renal, 100%; in the assay on COLO 205 colon it was 108%.
As to `O=C(O)c1ccc(-n2cc(/C=N/Nc3ccc(Cl)cc3Cl)c(-c3ccccc3)n2)cc1`, the growth in the assay on NCI-H23 lung was 84.5%; in the assay with NCI-H226 lung it was 88.6%; in the assay on NCI-H322M lung it was 103%; with HOP-62 NSCLC it was 92.2%; in the assay with NCI-H460 lung, 102%; in the assay on HOP-92 NSCLC it was 106%. Further, the growth with NCI-H522 lung was 78%; in the assay with A549/ATCC NSCLC, 97.1%; in the assay with 786-0 renal it was 97.5%; in the assay with COLO 205 colon, 96.7%.
For the compound `COc1cc(C(C)c2ccc3c(ccn3C)c2)cc(OC)c1OC` (stereo not given), the growth was 29.3% with NCI-H23 lung; 67.2% in the assay on NCI-H226 lung; 42.8% with NCI-H322M lung; 29.4% in the assay with HOP-62 NSCLC; 2.89% (active) in the assay on NCI-H460 lung; 48.2% in the assay with HOP-92 NSCLC. In addition, the growth is 11.3% with NCI-H522 lung, 16.3% in the assay on A549/ATCC NSCLC, 22.6% with 786-0 renal and -56.6% (active) in the assay on COLO 205 colon.
As to `N#Cc1c(-c2ccc(F)cc2)nc(N/N=C/c2c[nH]c3ccccc23)nc1N1CCOCC1`, the growth was 91.8% in the assay on NCI-H23 lung; 125% with NCI-H226 lung; 66.5% in the assay on NCI-H322M lung; 69.6% with HOP-62 NSCLC; 16.5% with NCI-H460 lung; 68.1% in the assay on HOP-92 NSCLC. For the same compound, the growth with NCI-H522 lung was 46.3%; with A549/ATCC NSCLC, 47.1%; in the assay on 786-0 renal it was -24.4% (active); in the assay on COLO 205 colon, 40.1%.
With `Cc1cccc(NC(=O)c2sc3nc4c(cc3c2N)CN(Cc2ccccc2)CC4)c1C`, the growth is 51.3% with NCI-H23 lung; 60% with NCI-H226 lung; 40.4% with NCI-H322M lung; 32.3% in the assay on HOP-62 NSCLC; 12.5% in the assay with NCI-H460 lung; 35.2% in the assay with HOP-92 NSCLC. Besides, the growth in the assay with NCI-H522 lung is 11.3%; with A549/ATCC NSCLC, 31.1%; in the assay on 786-0 renal it was 31.9%; in the assay on COLO 205 colon it was -0.373% (active).
Turning to `CC(=O)c1ccc(NC(=O)CSc2nnc(-c3cc(-c4ccc(Cl)cc4)nc4ccccc34)o2)cc1`, the growth in the assay on NCI-H23 lung is 61%; in the assay with NCI-H226 lung, 96.4%; with NCI-H322M lung, 97.8%; with HOP-62 NSCLC, 80.6%; with NCI-H460 lung, 46%; in the assay with HOP-92 NSCLC it was 94.2%. In addition, the growth was 60.9% with NCI-H522 lung, 76.7% in the assay with A549/ATCC NSCLC, 63.5% in the assay on 786-0 renal and 96.6% with COLO 205 colon.
For `C=C1C(=O)O[C@H]2[C@H]1CC/C(C=Nc1c(N)cc(F)cc1Br)=C\CC[C@@]1(C)O[C@@H]21`, the growth is 93.1% with NCI-H23 lung; 82.9% in the assay on NCI-H226 lung; 97.7% in the assay with NCI-H322M lung; 89.2% in the assay on HOP-62 NSCLC; 96.3% in the assay on NCI-H460 lung; 97.3% with HOP-92 NSCLC. In addition, the growth in the assay on NCI-H522 lung was 53.8%; in the assay with A549/ATCC NSCLC, 78.8%; with 786-0 renal it was 43.8%; in the assay on COLO 205 colon, 38.8%.
With `COc1ccc2nc(-c3ccc(OC)c(OC)c3)cc(-c3nnc(SCC(=O)Nc4ccc(/C(C)=N\O)cc4)n3-c3ccccc3)c2c1`, the growth was 91.5% in the assay with NCI-H23 lung; 74.6% in the assay on NCI-H226 lung; 84.5% in the assay on NCI-H322M lung; 87.9% in the assay with HOP-62 NSCLC; 89.6% with NCI-H460 lung; 61.6% with HOP-92 NSCLC. Besides, the growth in the assay with NCI-H522 lung is 42%; with A549/ATCC NSCLC it was 70.7%; in the assay on 786-0 renal, 88.5%; in the assay with COLO 205 colon, 112%.
